Results filed as inconclusive are left out. The source made the active and inactive calls. Unless noted, calls come from the whole dose curve; as a rule, active = well fitted curve in the direction sought with a large enough effect in the repeat runs; inconclusive = weak or mixed curves; inactive = no such curve, though single readings can be large; an effect the other way counts as inactive or inconclusive.
Legend:
[1] = qHTS assay for small molecule agonists of the p53 signaling pathway (AID 651631; calls by dose curve; note: nearly all actives have a fitted effect of over 15% in size)
Procedure, shortened: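 HCT-116 cells carrying a beta-lactamase reporter under p53 response elements were dosed with compound for 16 h at 37 °C. LiveBLAzer B/G FRET substrate was then added for 2 h at room temperature, and fluorescence intensity was read to detect pathway agonism.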

[2] = qHTS assay for small molecules that induce genotoxicity in human embryonic kidney cells expressing luciferase-tagged ATAD5 (AID 651632); note: nearly all actives have a fitted effect of over 15% in size
Procedure, shortened: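 Genotoxicity read-out via ATAD5-luciferase: HEK293T cells, 16 hr compound incubation at 37C, Amplite detection.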

[3] = qHTS assay for small molecule agonists of the p53 signaling pathway - cell viability (AID 651633; calls by dose curve;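 note: p53RE-bla HCT reporter cells with a stable beta-lactamase p53 reporter; series mostly up to about 83 µM; nearly all actives have a fitted effect of over 30% in size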)
Procedure, shortened: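 p53RE-bla cells were treated with compound for 16 hours at 37 C. Cytotoxicity was then measured as CellTiter-Glo luminescence after 30 min at room temperature.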

[4] = qHTS assay for small molecules that induce genotoxicity in human embryonic kidney cells expressing luciferase-tagged ATAD5 - cell viability (AID 651634; calls by dose curve; note: nearly all actives have a fitted effect of over 25% in size)
Procedure, shortened: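 Live-cell protease activity (CellTiter-Fluor, fluorescence) indicates viability. HEK293T cells with luciferase-tagged ATAD5; 15.5 hr compound treatment at 37C.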

[5] = qHTS assay for small molecule disruptors of the mitochondrial membrane potential - cell viability (AID 720634; calls by dose curve;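 note: human HepG2 liver cancer cells; series mostly up to about 83 µM; nearly all actives have a fitted effect of over 20% in size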)
Procedure, shortened: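 Human hepatoma HepG2 cells were treated for 1 hr with test chemicals, then given m-MPI dye and CellTiter-Glo. Cell viability reflects luminescence proportional to cellular ATP.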

[6] = qHTS assay to test for compound auto fluorescence at 590 nm (red) in HepG2 cells (AID 720674)
Procedure, shortened: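 Fluorescence at 590 nm emission following 540 nm excitation was recorded from HepG2 wells one hour after compound transfer, with DMSO-only wells as vehicle and Rose Bengal sodium equivalency as the scale.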

[7] = qHTS assay to test for compound auto fluorescence at 535 nm (green) in HepG2 cells (AID 720675)
[8] = qHTS assay to test for compound auto fluorescence at 460 nm (blue) in HEK293 cells (AID 720678)
Procedure, shortened: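 After cell attachment (4-5 hr, 37C), compounds were pinned onto HEK293 monolayers in 10% dialyzed FBS medium. The blue channel (405/460 nm) was read following overnight culture. Equivalency was calculated against triamterene.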

[9] = qHTS assay to test for compound auto fluorescence at 590 nm (red) in HEK293 cells (AID 720679)
Procedure, shortened: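 Plates of HEK293 cells (10% dialyzed FBS) are treated with 23 nL compound or DMSO vehicle after a 4-5 hr attachment period, incubated overnight at 37C, and read for red fluorescence at 540/590nm.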

[10] = qHTS assay to test for compound auto fluorescence at 460 nm (blue) in HEK293 cell free culture (AID 720681)
Procedure, shortened: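 Compounds were added to cell-free DMEM with 10% FBS and fluorescence read directly. The blue channel used 405 nm excitation and 460 nm emission, with triamterene as the reference fluorophore.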

[11] = qHTS assay to test for compound auto fluorescence at 535 nm (green) in HEK293 cell free culture (AID 720682)
Procedure, shortened: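 Green-label autofluorescence (485 nm excitation, 535 nm emission) measured on compound added to cell-free culture medium (DMEM, 10% FBS). Output is expressed relative to fluorescein.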

[12] = qHTS assay to test for compound auto fluorescence at 590 nm (red) in HEK293 cell free culture (AID 720683)
Procedure, shortened: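 Cell-free wells of DMEM with 10% FBS received compound, and intrinsic fluorescence was read at excitation/emission 540/590 nm. Values expressed as equivalence to Rose Bengal sodium.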

[13] = qHTS assay to test for compound auto fluorescence at 460 nm (blue) in HepG2 cell free culture (AID 720685)
Procedure, shortened: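 Compound (23 nL) or DMSO pinned into cell-free MEM with 10% FBS; blue fluorescence read at 405/460 nm excitation/emission, expressed as auto-fluorescence equivalency to triamterene.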

[14] = qHTS assay to test for compound auto fluorescence at 535 nm (green) in HepG2 cell free culture (AID 720686)
[15] = qHTS assay to test for compound auto fluorescence at 460 nm (blue) in HepG2 cells (AID 720687)
Procedure, shortened: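 HepG2 cells in MEM with 10% FBS, attached overnight at 37 C, were exposed to compound or DMSO for 1 hr at 37 C, 5% CO2. Blue fluorescence was read at 405/460 nm, with triamterene as reference fluorophore.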

[16] = qHTS assay to test for compound auto fluorescence at 535 nm (green) in HEK293 cells (AID 720680)
[17] = qHTS assay to test for compound auto fluorescence at 590 nm (red) in HepG2 cell free culture (AID 720684)
Procedure, shortened: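 Compounds are added to culture medium (MEM, 10% FBS) lacking cells, then fluorescence is read at excitation 540 nm, emission 590 nm, with Rose Bengal sodium as the equivalency standard.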

[18] = biological target: Glucocorticoid receptor (Homo sapiens) (UniProt P04150); assay: qHTS assay to identify small molecule agonists of the glucocorticoid receptor (GR) signaling pathway (AID 720691; active = well fitted activation curve with a large enough effect in the signal ratio in the repeat runs, not every such curve was filed as active; the % refers to the signal ratio)
Sequence of Glucocorticoid receptor (Homo sapiens) (P04150 whole entry, looked up): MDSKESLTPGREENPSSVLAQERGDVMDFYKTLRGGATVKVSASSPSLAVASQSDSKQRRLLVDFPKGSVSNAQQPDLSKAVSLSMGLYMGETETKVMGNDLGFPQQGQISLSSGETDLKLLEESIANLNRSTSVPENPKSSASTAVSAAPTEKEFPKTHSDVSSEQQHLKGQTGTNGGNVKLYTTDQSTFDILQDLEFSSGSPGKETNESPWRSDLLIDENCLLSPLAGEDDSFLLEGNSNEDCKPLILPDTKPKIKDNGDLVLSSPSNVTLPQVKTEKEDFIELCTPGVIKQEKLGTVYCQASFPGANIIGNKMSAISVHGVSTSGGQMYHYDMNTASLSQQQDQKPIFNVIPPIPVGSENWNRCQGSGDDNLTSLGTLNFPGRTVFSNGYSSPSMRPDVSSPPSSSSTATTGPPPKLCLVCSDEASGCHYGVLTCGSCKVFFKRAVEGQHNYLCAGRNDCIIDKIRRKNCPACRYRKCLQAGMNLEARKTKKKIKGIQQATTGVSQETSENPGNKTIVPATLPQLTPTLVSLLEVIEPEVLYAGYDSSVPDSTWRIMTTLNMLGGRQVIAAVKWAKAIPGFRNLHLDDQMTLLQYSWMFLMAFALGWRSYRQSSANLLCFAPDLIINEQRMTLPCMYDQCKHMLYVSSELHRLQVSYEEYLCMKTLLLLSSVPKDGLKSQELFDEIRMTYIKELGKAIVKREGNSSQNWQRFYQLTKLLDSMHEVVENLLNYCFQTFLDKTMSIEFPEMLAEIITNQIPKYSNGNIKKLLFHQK
Procedure, shortened: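 Beta-lactamase reporter activity, read as fluorescence intensity, was measured in GR-bla HeLa cells exposed to compounds for 18 h at 37 C and then loaded with LiveBLAzer B/G FRET substrate for 2 h at room temperature.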

[19] = biological target: Glucocorticoid receptor (Homo sapiens) (UniProt P04150); assay: qHTS assay to identify small molecule antagonists of the glucocorticoid receptor (GR) signaling pathway (AID 720692; active = well fitted inhibition curve with a large enough effect in the signal ratio in the repeat runs, not every such curve was filed as active; the % refers to the signal ratio)
Procedure, shortened: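 Fluorescence from cleaved LiveBLAzer B/G FRET substrate reports GRE-driven beta-lactamase in HeLa cells; compounds are tested against 5 nM dexamethasone (final) over 18 h at 37 C, substrate incubation 2 h at room temperature.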

[20] = qHTS assay for small molecule disruptors of the mitochondrial membrane potential (AID 720635)
Procedure, shortened: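 HepG2 cells exposed to compound 1 hr at 37C, then Mito-MPS dye 30 min. Ratio read of aggregate (540/590 nm) versus monomer (490/535 nm) fluorescence.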
% is set by controls: 0 for no effect and ±100 for the full control effect.

CCCCCCCCCCCCCCCCBr
inactive: Potency [1] | Potency [2] | Potency [3] | Potency [4] | Potency [5] | fluorescence, relative to Rose Bengal [6] 0.0532% [at 18.6 µM] | fluorescence, % of fluorescein control [7] 0.118% [at 18.6 µM] | fluorescence, % of triamterene [8] -0.0281% [at 18.6 µM] | fluorescence, % of fluorescent control [9] -0.108% [at 18.6 µM] | fluorescence, % of fluorescent control [10] 0.102% [at 18.6 µM] | activity change [11] 0.0082% [at 18.6 µM] | fluorescence, % of fluorescent control [12] 0.0252% [at 18.6 µM] | fluorescence, % of fluorescent control [13] -0.0045% [at 18.6 µM] | fluorescence, % of fluorescein control [14] 0.0028% [at 18.6 µM] | fluorescence, % of fluorescent control [15] -0.0027% [at 18.6 µM]

C=CCCCCCCCCCCCCCCCC
inactive: activation [1] -3.57% [at 8.3 µM] | activation [2] 2.36% [at 8.08 µM] | activity change, negative = cytotoxicity [3] 16.1% [at 8.08 µM] | activity, negative = cytotoxicity [4] 7.59% [at 8.08 µM] | activity change, negative = cytotoxicity [5] 11.3% [at 8.08 µM] | fluorescence, relative to Rose Bengal [6] 0.0868% [at 3.72 µM] | fluorescence, % of fluorescein control [7] -0.0078% [at 3.72 µM] | fluorescence, % of triamterene [8] 0.18% [at 3.72 µM] | fluorescence, % of fluorescein [16] 0.013% [at 3.72 µM] | fluorescence, % of fluorescent control [10] -0.189% [at 3.72 µM] | activity change [11] -0.098% [at 3.72 µM] | fluorescence, % of fluorescent control [12] -0.0981% [at 3.72 µM] | fluorescence, % of Rose Bengal [17] 0.0296% [at 3.72 µM] | fluorescence, % of fluorescent control [13] -0.0068% [at 3.72 µM] | fluorescence, % of fluorescein control [14] -0.0312% [at 3.72 µM] | fluorescence, % of fluorescent control [15] 0.0871% [at 3.72 µM]

CCCCOC(=O)CCS
inactive: Potency [1] | Potency [2] | Potency [3] | Potency [4] | Potency [5] | outcome [6] | outcome [7] | Potency [8] | outcome [9] | Potency [10] | outcome [11] | outcome [12] | Potency [13] | outcome [14] | Potency [15] | Potency [18]

O=C(CCCN1CCC(O)(c2ccc(Br)cc2)CC1)c1ccc(F)cc1
inactive: Potency [1] | Potency [2] | Potency [3] | Potency [4] | Potency [5] | fluorescence, relative to Rose Bengal [6] 0.666% [at 18.6 µM] | fluorescence, % of fluorescein control [7] 0.0047% [at 18.6 µM] | fluorescence, % of triamterene [8] -0.176% [at 18.6 µM] | fluorescence, % of fluorescent control [9] -0.139% [at 18.6 µM] | fluorescence, % of fluorescein [16] -0.0174% [at 18.6 µM] | activity change [11] 0.0165% [at 18.6 µM] | fluorescence, % of fluorescent control [12] 0.118% [at 18.6 µM] | fluorescence, % of Rose Bengal [17] -0.294% [at 18.6 µM] | fluorescence, % of fluorescent control [13] 0.0015% [at 18.6 µM] | fluorescence, % of fluorescein control [14] -0.0224% [at 18.6 µM] | fluorescence, % of fluorescent control [15] 0.0362% [at 18.6 µM] | Potency [19]

Cc1cc(OI)c(C(C)C)cc1-c1cc(C(C)C)c(OI)cc1C
inactive: Potency [1] | Potency [2] | Potency [3] | Potency [4] | Potency [5] | outcome [6] | outcome [7] | Potency [8] | outcome [9] | outcome [16] | Potency [10] | outcome [11] | outcome [12] | outcome [17] | Potency [13] | outcome [14] | Potency [15]

CN1C(=O)CC(C)(c2ccccc2)C1=O (stereo unspecified)
inactive: Potency [1] | Potency [2] | Potency [3] | Potency [4] | Potency [5] | Potency [20] | outcome [6] | Potency [8] | outcome [16] | Potency [10] | outcome [11] | outcome [12] | outcome [17] | Potency [13] | outcome [14] | Potency [15] | Potency [19]

Nc1ccc(S(=O)(=O)O)c(N)c1
inactive: Potency [1] | Potency [2] | Potency [3] | Potency [4] | Potency [5] | outcome [6] | outcome [7] | Potency [8] | outcome [9] | outcome [16] | Potency [10] | outcome [11] | outcome [12] | outcome [17] | Potency [13] | outcome [14] | Potency [15] | Potency [19]

— PubChem BioAssay (Tox21)
